Source: PubChem
M1 ag = activates human CHRM1 receptor | P11229 | CHO-K1 hM1, Fluo-8 calcium fluorescence, agonist mode; 0% DMSO, 100% acetylcholine EC100 | activation, % at 3 µM | hit rate 0.33% among 360,000;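 active = activation above the run's mean compound activation plus 3 SD, cut at about 16% in these data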;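 note: peak over basal fluorescence ratio within a 140 s kinetic read after compound addition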
Target sequence (P11229 whole entry, looked up): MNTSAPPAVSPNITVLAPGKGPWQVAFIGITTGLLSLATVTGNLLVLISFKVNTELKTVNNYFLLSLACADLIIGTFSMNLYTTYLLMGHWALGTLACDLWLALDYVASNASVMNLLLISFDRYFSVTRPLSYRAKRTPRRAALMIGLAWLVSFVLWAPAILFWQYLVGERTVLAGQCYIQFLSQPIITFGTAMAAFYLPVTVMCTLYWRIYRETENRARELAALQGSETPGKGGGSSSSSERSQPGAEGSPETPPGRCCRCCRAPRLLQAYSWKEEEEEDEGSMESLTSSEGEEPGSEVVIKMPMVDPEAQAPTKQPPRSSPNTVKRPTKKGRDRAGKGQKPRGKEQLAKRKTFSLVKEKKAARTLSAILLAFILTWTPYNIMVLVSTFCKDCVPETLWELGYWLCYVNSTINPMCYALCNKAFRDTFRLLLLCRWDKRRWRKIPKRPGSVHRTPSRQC
Myeloid diff MLP = myeloid differentiation induction. hit rate 1% among 360,000. ER-HoxA9 myeloid progenitors, lysozyme-GFP differentiation, flow cytometry. AID 624256. calls only at 10 µM;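 active = normalized GFP-positive differentiation at or above the plate's own cutoff, the solvent-only control mean plus 3 SD; inconclusive = no clear call, values can overlap the other calls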;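 note: cells exposed to compound for four days before flow analysis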
ATG4B inhibitor = inhibitors of human ATG4B cysteine protease. Q9Y4P1. AID 504462. inhibition, % at 8.33 µM. ATG4B cleavage of LC3-PLA2, NBD-HPC fluorescence, 1 h. hit rate 0.51% among 340,000; in the data active = inhibition above about 40%
CHRM1 antagonist = antagonists of human M1 muscarinic receptor | P11229 | CHO-K1 hM1, Fluo-8 calcium fluorescence, ACh EC80 antagonist | inhibition, % at 3 µM | hit rate 1.3% among 360,000 | AID 588852;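 active = percent inhibition above its own plate's cutoff, namely the mean of that plate's compound wells plus 3 SD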;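 note: peak over basal fluorescence ratio during 140 s after agonist addition; 0% = ACh EC80 plus DMSO and 100% = DMSO alone without agonist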
SKN-1 block = inhibitors of C. elegans SKN-1; C. elegans VP596 Pgst-4::GFP/RFP ratio, acrylamide-induced, 24 h; inhibition, % at 21.8 µM; hit rate 0.49% among 360,000; AID 624304;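 active = interference check ratio from 0.5 to 1.5 plus GFP to RFP signal ratio inhibition reaching or exceeding a fixed threshold, cut at about 30% in these data, passing the limit was not always enough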
M1 PAM = positive allosteric modulators of human M1 muscarinic receptor; CHO-K1 hM1, Fluo-8 calcium fluorescence, ACh EC20; 0% = ACh EC20, 100% = maximal ACh; activation, % at 3 µM; hit rate 0.088% among 360,000; AID 588819; in the data active = activation above about 19%, passing the limit was not always enough
* marks the source's active call; other numbers are inactive results; i = inactive; ? = inconclusive; · = not tested or not shown; + = active, no number. Compounds with a hit are over-represented: about 3.5% of the library has one in this group of screens.

SMILES	M1 ag	Myeloid diff MLP	ATG4B inhibitor	CHRM1 antagonist	SKN-1 block	M1 PAM
O=C(N/N=C/c1ccncc1)c1cccc(NC(=O)c2ccccc2Cl)c1	-3	i	-6	7	6	-12
CCOC(=O)c1ccccc1Nc1cn(C(C)=O)c2ccccc12	-3	+	0	-12	-17	6
COCCCn1c(SCC(=O)Nc2ccccc2F)nnc1-c1ccoc1C	1	i	-4	5	2	1
Cc1nn(CC(=O)Nc2ccc3c(c2)OCCO3)c(C)c1[N+](=O)[O-]	-2	i	-15	6	-5	-5
O=C(O)C1CCN(C(=O)CCc2ccccc2)CC1	2	i	-2	-14	0	20
CC1CCN(C(=O)c2ccc(CSc3nc4ccncc4n3Cc3ccc(F)cc3)cc2)CC1	-12	i	22	38*	9	-27
CC(C)(C)OC(=O)NCCCCCNC(=O)c1nc[nH]c1C(=O)NCC(=O)OCc1ccccc1	1	?	-1	39*	-5	-20
O=C(Nc1ccc(F)cc1)C(c1cc2ccccc2o1)N1CCN(c2ccncc2)CC1 (stereo not given)	·	i	·	·	10	·
CN(C)CCCO[C@@H]1[C@H]2OC(C)(C)O[C@H]2O[C@@H]1[C@H](O)CO	-3	i	3	-30	44*	1
NC1=NC(=O)C(c2ccccc2)C(=O)N1 (stereo not given)	0	i	1	-4	3	4
COc1ccc(N=Cc2c(O)[nH]c3ccccc23)cc1	-3	?	-17	-4	-5	1
CC(C)Oc1ccc(C(=O)O)cc1	-3	i	0	10	3	-1
CCCN(CCC)c1ccc(/C=C/c2ccc3cc(OCC)ccc3n2)cc1	-3	+	4	-4	64	5
CC1(C(=O)N/N=C/c2ccccc2)CC1(Cl)Cl (stereo not given)	-5	i	-7	-4	-3	3
CNC(=O)C(=O)NCCc1ccc(Cl)cc1	-4	i	-2	-4	18	21*
CCSCc1nnc(SCC(=O)Nc2ccc(F)cc2)n1CC	-3	i	-1	-12	2	12
COc1ccc([C@H]2CC(=O)C=C(c3cc(Br)ccc3OC)C2)cc1	-5	+	0	9	14	-6
O=C(NCc1ccncc1)c1cccc(Cn2cc(Br)cn2)c1	-5	i	6	97*	-8	-20
CC1(C(=O)NS(=O)(=O)Cc2ccccc2)CCN1C(=O)Cc1cc(F)ccc1F (stereo not given)	-3	i	·	-13	10	9
COc1ccc(C(=O)NC(=S)NNC(=O)c2ccc(C)cc2)cc1	87*	i	-6	31	-5	-21
COc1ccc(-c2c[n+]3c(n2-c2ccccc2)SCC3)cc1	-9	i	7	62*	-2	-23
Cc1nnc2sc(-c3cccc(F)c3)nn2c1=O	-4	i	12	-16	11	7
c1ccc2c(c1)NCC1CCCN21 (stereo not given)	-9	+	-5	-5	-3	0
O=[N+]([O-])c1ccc(Sc2cccc[n+]2[O-])c2nonc12	5	·	-7	44*	35	-1
CC1=C(C(=O)N(C(C)C)C(C)C)CC(CC(=O)NCCCCc2ccccc2)C(=O)N1Cc1ccc(C(C)(C)C)cc1 (stereo not given)	-2	+	·	9	7	-2
O=c1c(Cl)c(N2CCNCC2)cnn1C12CC3CC(CC(C3)C1)C2	-8	i	-12	35*	11	-21
CC(C(=O)Nc1ccc(S(=O)(=O)N2CCCC2)cc1)N1CCCC(C(N)=O)C1 (stereo not given)	-7	i	-4	38*	18	-17
CC(C(O)C12CC3CC(CC(C3)C1)C2)N1CCCCC1 (stereo not given)	-10	i	-5	59*	3	-28
CC(=O)Nc1ccc(CN2CCN(CCC(C)C)C(CCO)C2)cc1 (stereo not given)	-9	i	0	-5	-5	5
Cc1cc(C)nc(/N=C(\N)N(Cc2ccccc2)Cc2ccccc2)n1	-14	i	-5	100*	0	-33
